TrxR1 substrate: is turned over as a substrate by rat TrxR1; purified TrxR1 substrate turnover, NADPH consumption readout; Potency, µM (highest dose often 114 µM), for the others: at the top dose activity change, negative = substrate turnover; 0.01% of 390,000 active; O89049; further: nearly all actives have a fitted effect of over 50% in size
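Rat TrxR1, dispensed at 90 nM, was prereduced with 400 uM NADPH (final) for 5 min at ~22 deg C, then incubated with compound 15 min before 400 uM selenite. A first-read NADPH fluorescence drop versus no-compound background flagged substrates.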
Anesthetic bind: candidate novel general anesthetic via apoferritin binding. apoferritin/1-aminoanthracene competitive binding, fluorescence. Potency, µM (series often up to 77.5 µM), inactives show top-dose activity change, negative = displacement, most hits filed as inhibitors. P02791. 0.074% of 350,000 active; further: nearly all actives have a fitted effect of over 20% in size
Target sequence (P02791 2-175 limits assumed): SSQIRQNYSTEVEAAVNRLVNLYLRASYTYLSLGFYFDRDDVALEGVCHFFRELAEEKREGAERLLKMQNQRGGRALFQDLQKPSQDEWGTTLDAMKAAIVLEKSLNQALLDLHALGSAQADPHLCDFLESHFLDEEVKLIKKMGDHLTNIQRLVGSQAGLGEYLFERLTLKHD
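Apoferritin-based anesthetic binding model; compound displacement of fluorescent 1-AMA measured as endpoint fluorescence after 10 minutes at room temperature, scaled to free-ligand and complex controls.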
IDH1 R132H inh: human IDH1 R132H inhibition | O75874 | IDH1-R132H enzyme, NADPH consumption, diaphorase/resazurin fluorescence | Potency, µM (series often up to 76.6 µM), for the others: top-dose activity change, negative = inhibition, usual class: inhibitors | 0.093% of 390,000 active | AID 602179; further: nearly all actives have a fitted effect of over 65% in size
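IDH1-R132H (0.5 ug/mL) preincubated 30 min with compound, then NADPH (0.016 mM) and alpha-KG (2 mM) added; 80 min at RT, pH 7.5. Remaining NADPH coupled via diaphorase/resazurin to fluorescence (540/590 nm); concentration-response curves normalized to no-enzyme control.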
rTrxR1 inhibitor: blocks rat thioredoxin reductase 1; O89049; recombinant rTrxR1, NADPH fluorescence consumption, selenite substrate; Potency, µM (titrated, usually from 114 µM), for the others: top-dose activity change, negative = inhibition, hits mostly inhibitors; 1% of 390,000 active; AID 588453; further: nearly all actives have a fitted effect of over 65% in size
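Rat TrxR1 (90 nM in the dispensed reagent) was pre-reduced with 400 uM NADPH for 5 min at room temperature, then incubated with compound for 15 min. After 400 uM selenite was added, NADPH fluorescence (Ex 340/Em 450 nm) was followed for 8 min.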
GALK inh: blocks human galactokinase activity; Purified GALK, Kinase-Glo residual ATP luminescence; Potency, µM (highest dose often 57.5 µM), without a hit: at the highest dose activity change, negative = inhibition, most hits filed as inhibitors; 0.007% of 270,000 active; AID 1868
Target sequence (P51570 whole entry, looked up): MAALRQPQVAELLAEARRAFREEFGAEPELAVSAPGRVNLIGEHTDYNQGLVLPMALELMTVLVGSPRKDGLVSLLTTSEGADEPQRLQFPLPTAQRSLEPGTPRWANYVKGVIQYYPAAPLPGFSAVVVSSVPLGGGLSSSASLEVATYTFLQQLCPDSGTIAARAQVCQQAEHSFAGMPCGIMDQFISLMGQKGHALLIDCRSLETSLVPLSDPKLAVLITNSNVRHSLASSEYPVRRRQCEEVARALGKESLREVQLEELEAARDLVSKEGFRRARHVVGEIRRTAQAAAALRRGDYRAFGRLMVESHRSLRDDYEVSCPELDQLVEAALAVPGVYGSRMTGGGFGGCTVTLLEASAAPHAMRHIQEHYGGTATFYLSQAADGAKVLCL
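The enzyme phosphorylates galactose (100 uM) using ATP (35 uM); inhibition is detected as higher residual ATP, quantified by bioluminescence after 1 h reaction at room temperature, pH 8.0.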
PKM2 act: PKM2 (human) enzyme activation | P14618 | 0.34% of 260,000 active | purified PKM2, Kinase-Glo ATP luminescence, activation; response scale: 0% is enzyme alone, no compound | Potency, µM (highest dose often 57.5 µM), inactives show at the top dose activation, most hits filed as activators; further: nearly all actives have a fitted effect of over 55% in size
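Purified hPK-M2 (>95% pure) converted ADP (0.1 mM final) to ATP with 0.5 mM PEP in 50 mM imidazole pH7.2, KCl, MgCl2, Tween 20, BSA; 1 h at room temperature. ATP detected by Kinase-Glo luminescence.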
* = called active by the depositor; ? = inconclusive; · = not tested or not shown; ! = not active in a repeat; [ ] = remark or other dose. An excerpt weighted towards active compounds, which were near 1.3% of everything screened. The call rests on the fitted dose curve; in most records, active means well fitted curve in the direction sought with a large enough effect; inconclusive means small, poorly fitted or top-dose-only effect, or another doubt; inactive means no such curve, though single readings can be large; an effect the other way counts as inactive or inconclusive. On the % scale 0 is the no-effect control and ±100 the full control effect; potency means the concentration at half of the fitted maximal effect.

SMILES	TrxR1 substrate	Anesthetic bind	IDH1 R132H inh	rTrxR1 inhibitor	GALK inh	PKM2 act
Cc1ccc(OCCOc2cccc(C=C3C(=O)NC(=O)NC3=O)c2)c(C)c1	2.0%	?	-2.3%	7.94µM*	-2.7%	-0.2%[11.5 µM]
CCNc1cc(N2CCN(C)CC2)ccc1[N+](=O)[O-]	-14.5%	-20.3%	9.8%	-5.4%	-1.5%	-0.6%
ClCCN(CCCl)c1ccc(C=Nc2ccc(/C=C/c3ccncc3)cc2)cc1	-13.8%	·	·	-2.6%	·	·
CCOC(=O)N1CCN(/[N+]([O-])=N/Oc2ccc([N+](=O)[O-])cc2[N+](=O)[O-])CC1C (stereo unspecified)	-15.8%	-7.6%	·	?	·	·
Cc1ccc(OCC(=O)N2CCN(CCc3ccncc3)CC2)cc1C	1.6%	3.0%	-4.9%	79.4µM*	·	·
Cc1ccc(OCCn2cccc2/C=C2/C(=O)NC(=O)N(Cc3ccco3)C2=O)cc1	4.3%	-19.8%	1.0%	39.8µM*	·	8.9%
Cc1ccc(N2C(=O)NC(=O)/C(=C\C=C\c3ccco3)C2=O)cc1	-8.8%	-2.0%	-7.9%	?	-6.1%	22.0%
COc1ccc(C(=O)NCCn2cc(SCc3ccc(C(F)(F)F)cc3)c3ccccc32)cc1OC	-5.4%	54.1%	-12.1%	27.9%	·	·
COc1ccc(-c2nc3ccccc3c(=O)n2-c2ccc(OC)cc2)cc1	-2.3%	-6.4%	3.7%	22.2%	3.7%	0.8%
CC(=O)C[C@H](c1ccccc1)c1c(O)c2ccccc2oc1=O	·	3.2%	·	·	·	·
CCOc1cc(C=C2C(=O)NC(=O)NC2=O)ccc1OCC(=O)N1CCOCC1	-1.4%	-6.7%	2.0%	?	3.5%	0.1%
Cc1nc2c(=O)n(C)c(=O)nc-2n(C)n1	35.5µM*	2.4%	20.6%	50.1µM*	?	-11.2%
O=C(c1cc2cc(Cl)ccc2[nH]1)N1CCC2(CC1)OCCO2	-4.8%	-2.4%	4.5%	44.7µM*	-2.6%	·
O=c1c2ccccc2[se]n1-c1ccccc1	?	?	?	28.2µM*!	0.7%	-84.5%
CCOc1cc(/C=C2\C(=O)NC(=O)N(CCc3ccc(F)cc3)C2=O)ccc1O	-5.0%	4.3%	-2.9%	11.2µM*	-1.3%	16.7%
COc1cccc([C@@]2(O)CCCCC2CN(C)C)c1 (stereo partly specified)	·	-10.5%	·	·	·	·
C=C1[C@@H](C)[C@H]2[C@H](Cc3ccccc3)NC(=O)[C@]23OC(=O)/C=C/[C@H](O)CCC[C@@H](C)C/C=C/[C@H]3[C@@H]1O	3.8%	3.3%	-6.0%	50.1µM*!	-2.2%	6.5%
O=C1NC(=O)C(=Cc2cccc(OCCOc3ccccc3)c2)C(=O)N1	1.2%	?	-2.8%	15.8µM*	1.0%	·
N#CC(C#N)=C(C#N)c1ccc(Nc2ccccc2)cc1	-1.0%	-5.2%	-2.2%	7.08µM*	-3.2%	-12.0%
CCC1CN2CCC1CC2C(Oc1cc2ccccc2c2ccccc12)c1ccnc2ccc(O)cc12 (stereo unspecified)	·	-1.4%[15.3 µM]	·	·	·	·
C=C1C(C)C2C(Cc3ccccc3)NC(=O)C23C(OC(C)=O)C=CC(C)(O)CC(C)CC=CC3C1O (stereo unspecified)	14.8%[57.1 µM]	·	3.3%	17.4%[57.1 µM]	·	·
COc1ccc(CNC(=O)Cn2c(SCC(=O)Nc3ccc(C)c(C)c3)nc3ccccc32)cc1	3.5%[57.1 µM]	38.3%	11.4%	17.9%[57.1 µM]	·	·
Cn1nc(-c2ccccc2)nc2c(=O)n(C)c(=O)nc1-2	39.8µM*	·	·	?	·	·
ClCCN(CCCl)c1ccc(/C=C/c2sc3ccccc3[n+]2CCCCI)cc1	-4.1%	·	·	-29.8%	·	·
C(=C\c1ccccc1)/CN1CCN(CCOC(c2ccccc2)c2ccccc2)CC1	·	-6.4%	·	·	·	·
CN(C)c1ccc(C=C2C(=O)NC(=S)NC2=O)cc1	-9.7%	·	-3.7%	3.98µM*	·	·
CN(C)c1c([N+](=O)[O-])cc(N2C(=O)C=CC2=O)cc1[N+](=O)[O-]	0.4%	·	2.3%	2.82µM*	·	·
Cc1cc(OCC(=O)N2CCN(CCc3ccncc3)CC2)ccc1Cl	-1.9%	-0.5%	6.3%	?	·	·
